Measurements published in PubChem BioAssay.
Calls of active or inactive are those of the source. No rule for the calls is given here.

Experiments:
[1] = liver-stage malaria parasite load reduction – cell-based, known kinase inhibitor set, luminescence, hepatoma host viability (AID 624392); settings: Plasmodium liver stage in hepatoma cells, luciferase luminescence, concentration not given here; liver cell % of control: measured here: host liver cell viability; parasite % of control: stronger effect = lower value;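 also: infected cells incubated roughly two days before readout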
[2] = altered dexamethasone sensitivity, NF-kB reporter, cell-based, luciferase, IL-1B stimulus (AID 624486); settings: IL-1B + dexamethasone, luminescence; percent of negative control (+Dex): actives lie on both sides, concentration not given here; z-score: measured here: IL-1B alone, no Dex;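 as to percent of negative control (+Dex): 100% = mean signal of vehicle control wells on the plate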
[3] = biological target: Cellular tumor antigen p53 (Homo sapiens) (UniProt P04637); assay: GFP-p53 level modulators in HPV16+ cells – imaging, known kinase inhibitor set, EGFP/DsRed ratio (AID 1053116); settings: GFP-p53 stability, stronger effect = higher value; EGFP object count: measured here: GFP-p53 positive objects count;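 also: cells exposed to compounds for 24 h at 37 °C before reading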
[4] = inducers of IRF3 signaling, differentiated THP-1 – cell-based, PMA-stimulated THP-1, luminescence (AID 1053176); settings: PMA-differentiated THP-1, IRF3 reporter luminescence; stronger effect = higher value

Sequence of Cellular tumor antigen p53 (Homo sapiens) (P04637 whole entry, looked up): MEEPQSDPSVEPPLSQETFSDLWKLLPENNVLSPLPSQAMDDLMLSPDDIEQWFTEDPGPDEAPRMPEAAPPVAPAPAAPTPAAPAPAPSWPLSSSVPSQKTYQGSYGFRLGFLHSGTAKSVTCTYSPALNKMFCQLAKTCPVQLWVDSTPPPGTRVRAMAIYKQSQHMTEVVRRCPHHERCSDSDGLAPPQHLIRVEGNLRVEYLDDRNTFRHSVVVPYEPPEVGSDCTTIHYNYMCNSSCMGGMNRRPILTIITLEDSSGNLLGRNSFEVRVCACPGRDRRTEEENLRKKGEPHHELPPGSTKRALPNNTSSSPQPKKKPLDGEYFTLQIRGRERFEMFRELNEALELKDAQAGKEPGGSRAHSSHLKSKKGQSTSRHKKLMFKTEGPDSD

SMILES | liver cell % of control [1] [%] | parasite % of control [1] | percent of negative control (+Dex) [2] | z-score [2] | EGFP object count [3] | EGFP/DsRed ratio [3] | fraction signal [4]
Cn1cc(C2=C(c3ccccc3C(F)(F)F)C(=O)NC2=O)c2ccccc21 | 149 | 31% (inactive) | 114% (inactive) | 0.1 | 32.5 | 0.646 (inactive) | 0.01 (inactive)
Cn1cc(C2=C(c3cn(C)c4cc(Cl)ccc34)C(=O)NC2=O)c2ccccc21 | 82.6 | 48.4% (inactive) | 126% (active) | -0.405 | 31 | 0.0945 (inactive) | -0.009 (inactive)
O=C1Nc2ccc(F)c3c(OCCO)cc(-c4ccc[nH]4)c1c23 | 83.9 | 52.1% (inactive) | 105% (inactive) | 1.54 | 6 | 0.192 (inactive) | -0.016 (inactive)
Cc1nc2sc3c(N)ncnc3c2c(C)c1C | 140 | 42% (inactive) | 77.5% (inactive) | -1.64 | 5 | 0.308 (inactive) | -0.003 (inactive)
O=C1NC(=NCCc2cccc(Cl)c2)SC1=Cc1ccc2ncccc2c1 | 131 | 170% (inactive) | 89.5% (inactive) | -0.11 | 15 | 0.216 (inactive) | -0.0025 (inactive)
Cc1[nH]nc2c1N=C(c1ccccc1F)c1cc(C(N)=O)ccc1N2 | 91.5 | 76.9% (inactive) | 110% (inactive) | 0.59 | 54.5 | 0.555 (active) | -0.005 (inactive)
Cn1cc(C2=C(c3cn(CCN)c4ccccc34)C(=O)NC2=O)c2ccccc21 | 89.8 | 29.9% (inactive) | 99% (inactive) | 0.435 | 14.5 | 0.0574 (inactive) | 0.0015 (inactive)
O=C1NC(O)C(c2c[nH]c3ccccc23)=C1c1c[nH]c2ccccc12 (configuration not stated) | 141 | 47.1% (inactive) | 93% (inactive) | 0.455 | 4 | 0.15 (inactive) | 0.001 (inactive)
Cn1cc(C2=C(c3cn(CCO)c4ccccc34)C(=O)NC2=O)c2ccccc21 | 89.7 | 54.6% (inactive) | 124% (inactive) | -1.11 | 25 | 0.285 (inactive) | -0.0245 (inactive)
O=C1NC(=NC2CC2c2ccccc2)SC1=Cc1ccc2ncccc2c1 (configuration not stated) | 193 | 10.6% (inactive) | 64% (active) | -4.3 | 3 | 0.221 (inactive) | -0.0115 (inactive)
Cn1c(=O)c(Oc2ccc(F)cc2F)cc2cnc(NC(C)(C)CO)nc21 | 114 | 73.2% (inactive) | 106% (inactive) | 1.07 | 3 | 0.148 (inactive) | 0.023 (inactive)
Nc1c(C(=O)c2ccc(CCCN3CCOCC3)cc2)cnn1-c1ccc(F)cc1 | 119 | 61% (inactive) | 106% (inactive) | 0.435 | 2 | 0.0463 (inactive) | 0.001 (inactive)
O=C1NC(=NCc2c(Cl)cccc2Cl)SC1=Cc1ccc2ncccc2c1 | 106 | 51.5% (inactive) | 101% (inactive) | 0.16 | 2.5 | 0.0754 (inactive) | -0.009 (inactive)
CN(C)CC#Cc1cccc(C(=O)c2cnn(-c3ccc(F)cc3)c2N)c1 | 101 | 74.8% (inactive) | 109% (inactive) | 1.23 | 3 | 0.0589 (inactive) | -0.001 (inactive)
COc1ccc(OC)c(C2=C(c3cn(C)c4ccccc34)C(=O)NC2=O)c1 | 105 | 22.1% (inactive) | 99% (inactive) | -0.03 | 15 | 0.328 (inactive) | -0.003 (inactive)
Cn1cc(C2=C(NN3CCOCC3)C(=O)NC2=O)c2ccccc21 | 102 | 52.1% (inactive) | 101% (inactive) | 0.61 | 7 | 0.147 (inactive) | -0.016 (inactive)
Cn1cc(C2=C(c3cccnc3)C(=O)NC2=O)c2ccccc21 | 312 | 2% (active) | 110% (inactive) | -1.34 | 8.5 | 0.135 (inactive) | -0.005 (inactive)
COc1cc(F)c(F)cc1C(=O)c1cnc(NC2CCN(S(C)(=O)=O)CC2)nc1N | 107 | 392% (inactive) | 79% (inactive) | -1.08 | 1 | 0.11 (inactive) | -0.003 (inactive)
Cn1cc(C2=C(c3ccccc3[N+](=O)[O-])C(=O)NC2=O)c2ccccc21 | 80.1 | 121% (inactive) | 147% (active) | -1.21 | 19 | 0.315 (inactive) | 0.0035 (inactive)
O=C1NC(=NCCc2ccc(Cl)cc2)SC1=Cc1ccc2ncccc2c1 | 108 | 53.8% (inactive) | 95% (inactive) | 0.425 | 6.5 | 0.259 (inactive) | -0.0075 (inactive)
CC(CO)Nc1cc(-c2[nH]c3cccnc3c2-c2ccc(F)cc2)ccn1 (configuration not stated) | 124 | 78.1% (inactive) | 85.5% (inactive) | -0.435 | 4.5 | 0.0626 (inactive) | -0.0075 (inactive)

SMILES | liver cell % of control [1] [%] | parasite % of control [1] | percent of negative control (+Dex) [2] | z-score [2] | EGFP object count [3] | EGFP/DsRed ratio [3] | fraction signal [4]
COc1cccc(C2=C(c3cn(C)c4cc(F)ccc34)C(=O)NC2=O)c1 | 128 | 31.5% (inactive) | 114% (inactive) | 0.535 | 7 | 0.327 (inactive) | 0.0095 (inactive)
Cn1cc(C2=C(c3cn(C)c4c([N+](=O)[O-])cccc34)C(=O)NC2=O)c2ccccc21 | 78.7 | 22.7% (inactive) | 102% (inactive) | -0.03 | 18.5 | 0.137 (inactive) | -0.005 (inactive)
Cn1cc(C2=C(n3ccc4ccccc43)C(=O)NC2=O)c2ccccc21 | 130 | 37.7% (inactive) | 95.5% (inactive) | 0.125 | 4 | 0.178 (inactive) | -0.0025 (inactive)
CC(=O)NC(Cc1ccc(OP(=O)(O)O)cc1)C(=O)NC1CCC(=O)N2CCCC(C(=O)NCc3cccc4ccccc34)N2C1=O (configuration not stated) | 98.5 | 45.1% (inactive) | 100% (inactive) | -0.165 | 8 | 0.214 (inactive) | -0.0075 (inactive)
O=C1NC(=NCc2cccs2)SC1Cc1ccc2ncccc2c1 (configuration not stated) | 108 | 12.8% (inactive) | 96% (inactive) | -0.14 | 2.5 | 0.109 (inactive) | 0.0035 (inactive)
COc1cc(F)c(F)c(F)c1C(=O)c1cnc(NC2CCN(S(C)(=O)=O)CC2)nc1N | 92.2 | 450% (inactive) | 122% (inactive) | 0.18 | 3 | 0.21 (inactive) | -0.0095 (inactive)
NC1=NC(=O)C(=Cc2ccc3ncccc3c2)S1 | 101 | 50.6% (inactive) | 100% (inactive) | 0.495 | 4 | 0.204 (inactive) | -0.007 (inactive)
CCn1c(=O)c(Oc2ccc(F)cc2F)cc2cnc(NC3CCOCC3)nc21 | 103 | 55.7% (inactive) | 85.5% (inactive) | -0.82 | 3.5 | 0.0988 (inactive) | -0.005 (inactive)
O=C1NC(=NCCCc2ccccc2)SC1=Cc1ccc2ncccc2c1 | 104 | 43% (inactive) | 83% (inactive) | -0.69 | 5 | 0.104 (inactive) | -0.011 (inactive)
O=C1NC(=NCCc2ccc(Br)cc2)SC1=Cc1ccc2ncccc2c1 | 140 | 66.4% (inactive) | 99.5% (inactive) | -0.18 | 3 | 0.0813 (inactive) | 0.006 (inactive)
O=C1NC(=NCc2ccccc2Br)SC1=Cc1ccc2ncccc2c1 | 130 | 32.9% (inactive) | 85.5% (inactive) | -0.56 | 8 | 0.253 (inactive) | -0.0095 (inactive)
Cn1cc(C2=C(c3cn(CCCO)c4ccccc34)C(=O)NC2=O)c2ccccc21 | 101 | 33.3% (inactive) | 115% (inactive) | -0.1 | 9.5 | 0.221 (inactive) | 0.0055 (inactive)
CN1CCN(CC#Cc2cccc(C(=O)c3cnn(-c4ccc(F)cc4)c3N)c2)CC1 | 96.5 | 46.3% (inactive) | 104% (inactive) | 0.495 | 3.5 | 0.0523 (inactive) | 0.0015 (inactive)
Cn1cc(C2=C(c3cn(CCCN=C(N)N)c4ccccc34)C(=O)NC2=O)c2ccccc21 | 110 | 44.7% (inactive) | 101% (inactive) | 0.295 | 7.5 | 0.202 (inactive) | -0.005 (inactive)
Nc1c(C(=O)c2cccc(-c3cccnc3)c2)cnn1-c1ccc(F)cc1 | 219 | 7.92% (inactive) | 111% (inactive) | 0.475 | 3 | 0.0451 (inactive) | -0.005 (inactive)
Cn1c(=O)c(Oc2ccccc2)cc2cnc(NC3CCOCC3)nc21 | 106 | 60.6% (inactive) | 105% (inactive) | 1.03 | 3.5 | 0.0479 (inactive) | -0.005 (inactive)
O=[N+]([O-])c1ccc2c(c1)C(c1ccccc1Cl)=Nc1c(n[nH]c1-c1cccnc1)N2 | 237 | 4.98% (inactive) | 102% (inactive) | -0.45 | 8 | 0.194 (inactive) | 0.01 (inactive)
O=C1NC(=NCC(CO)c2ccccc2)SC1=Cc1ccc2ncccc2c1 (configuration not stated) | 106 | 72.5% (inactive) | 86% (inactive) | -0.105 | 0.5 | 0.00131 (inactive) | 0.006 (inactive)
CON=C1NC(=O)C(=Cc2ccc3ncccc3c2)S1 | 89.4 | 71.6% (inactive) | 113% (inactive) | 2.23 | 3.5 | 0.0939 (inactive) | -0.005 (inactive)
O=c1[nH]c2nc(NC3CCOCC3)ncc2cc1Oc1ccc(F)cc1F | 94.5 | 56.1% (inactive) | 104% (inactive) | 0.61 | 2 | 0.08 (inactive) | -0.003 (inactive)
